Data published in PubChem BioAssay (Tox21).
Inconclusive results are not listed. The source made the active and inactive calls. Unless noted, calls follow the shape of the dose curve; as a rule, active = well fitted curve in the direction sought with a large enough effect in the repeat runs; inconclusive = weak or mixed curves; inactive = no such curve, though single readings can be large; an effect the other way counts as inactive or inconclusive. Non-standard residues stand in square brackets, D forms with d. Residues, ends and D or L forms follow the SMILES beside them. *: point of attachment. Sta = CC(C)C[C@H](N)[C@@H](O)CC(=O)O; Isovaleryl = CC(C)CC(=O)*

Tests used:
[1] = qHTS assay for small molecule agonists of the p53 signaling pathway (AID 651631; calls by dose curve; also: nearly all actives have a fitted effect of over 15% in size; also: potency is read from the fitted curve at half-maximal effect)
Outline: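 We treat p53RE-bla HCT-116 cells with compounds for 16 h at 37 °C, add LiveBLAzer B/G FRET substrate for 2 h at room temperature, and measure fluorescence intensity.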

[2] = qHTS assay for small molecules that induce genotoxicity in human embryonic kidney cells expressing luciferase-tagged ATAD5 (AID 651632); also: nearly all actives have a fitted effect of over 15% in size
Outline: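 Increased luciferase signal from ATAD5-tagged reporter cells indicates DNA-damage-driven ATAD5 induction. HEK293T cells are treated for 16 hr at 37C before detection with Amplite.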

[3] = qHTS assay for small molecule agonists of the p53 signaling pathway - cell viability (AID 651633; calls by dose curve;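 also: p53RE-bla HCT reporter cells with a stable beta-lactamase p53 reporter; series mostly up to about 83 µM; nearly all actives have a fitted effect of over 30% in size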)
Outline: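 p53RE-bla cells were treated with compound for 16 hours at 37 C. Cytotoxicity was then measured as CellTiter-Glo luminescence after 30 min at room temperature.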

[4] = qHTS assay for small molecules that induce genotoxicity in human embryonic kidney cells expressing luciferase-tagged ATAD5 - cell viability (AID 651634; calls by dose curve; also: nearly all actives have a fitted effect of over 25% in size)
Outline: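 Cytotoxicity counterscreen in HEK293T cells bearing an ATAD5-luciferase reporter: live-cell protease activity measured by CellTiter-Fluor fluorescence after 15.5 hr compound exposure.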

[5] = qHTS assay for small molecule disruptors of the mitochondrial membrane potential - cell viability (AID 720634; calls by dose curve;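 also: human HepG2 liver cancer cells; series mostly up to about 83 µM; nearly all actives have a fitted effect of over 20% in size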)
Outline: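 After overnight attachment at 37 C, HepG2 cells received compound or DMSO vehicle for 1 hr. Viability is then taken from ATP-driven luminescence following a 30 min room-temperature CellTiter-Glo step.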

[6] = qHTS assay for small molecule disruptors of the mitochondrial membrane potential (AID 720635); also: potency is read from the fitted curve at half-maximal effect
Outline: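 HepG2 cells exposed to compound 1 hr at 37C, then Mito-MPS dye 30 min. Ratio read of aggregate (540/590 nm) versus monomer (490/535 nm) fluorescence.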

[7] = qHTS assay to test for compound auto fluorescence at 590 nm (red) in HepG2 cells (AID 720674)
Outline: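 Fluorescence at 590 nm emission following 540 nm excitation was recorded from HepG2 wells one hour after compound transfer, with DMSO-only wells as vehicle and Rose Bengal sodium equivalency as the scale.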

[8] = qHTS assay to test for compound auto fluorescence at 535 nm (green) in HepG2 cells (AID 720675)
[9] = qHTS assay to test for compound auto fluorescence at 460 nm (blue) in HEK293 cells (AID 720678)
Outline: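 HEK293 cells (2,000 per well, medium with 10% dialyzed FBS) attached for 4-5 hr at 37C, then received compound and stood overnight at 37C, 5% CO2. Blue fluorescence was read at Ex/Em 405/460 nm and expressed relative to triamterene.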

[10] = qHTS assay to test for compound auto fluorescence at 590 nm (red) in HEK293 cells (AID 720679)
Outline: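 HEK293 cells (2,000/well, medium with 10% dialyzed FBS) attached for 4-5 hr at 37C, received 23 nL compound and were incubated overnight at 37C, 5% CO2. Red fluorescence was then read at 540/590nm Ex/Em, referenced to Rose Bengal sodium.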

[11] = qHTS assay to test for compound auto fluorescence at 535 nm (green) in HEK293 cells (AID 720680)
[12] = qHTS assay to test for compound auto fluorescence at 460 nm (blue) in HEK293 cell free culture (AID 720681)
Outline: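 Compounds were added to cell-free DMEM with 10% FBS and fluorescence read directly. The blue channel used 405 nm excitation and 460 nm emission, with triamterene as the reference fluorophore.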

[13] = qHTS assay to test for compound auto fluorescence at 535 nm (green) in HEK293 cell free culture (AID 720682)
Outline: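 Green-channel intensity (Ex/Em 485/535 nm) was recorded from compound-treated wells containing only DMEM with 10% FBS. Fluorescein provided the equivalency standard.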

[14] = qHTS assay to test for compound auto fluorescence at 590 nm (red) in HEK293 cell free culture (AID 720683)
Outline: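 Cell-free wells of DMEM with 10% FBS received compound, and intrinsic fluorescence was read at excitation/emission 540/590 nm. Values expressed as equivalence to Rose Bengal sodium.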

[15] = qHTS assay to test for compound auto fluorescence at 590 nm (red) in HepG2 cell free culture (AID 720684)
Outline: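 Compounds are added to culture medium (MEM, 10% FBS) lacking cells, then fluorescence is read at excitation 540 nm, emission 590 nm, with Rose Bengal sodium as the equivalency standard.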

[16] = qHTS assay to test for compound auto fluorescence at 460 nm (blue) in HepG2 cell free culture (AID 720685)
Outline: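 Compound (23 nL) or DMSO pinned into cell-free MEM with 10% FBS; blue fluorescence read at 405/460 nm excitation/emission, expressed as auto-fluorescence equivalency to triamterene.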

[17] = qHTS assay to test for compound auto fluorescence at 460 nm (blue) in HepG2 cells (AID 720687)
Outline: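 HepG2 cells in MEM with 10% FBS, attached overnight at 37 C, were exposed to compound or DMSO for 1 hr at 37 C, 5% CO2. Blue fluorescence was read at 405/460 nm, with triamterene as reference fluorophore.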

[18] = qHTS assay to test for compound auto fluorescence at 535 nm (green) in HepG2 cell free culture (AID 720686)
[19] = target: Glucocorticoid receptor (Homo sapiens) (UniProt P04150); assay: qHTS assay to identify small molecule agonists of the glucocorticoid receptor (GR) signaling pathway (AID 720691; active = well fitted activation curve with a large enough effect in the signal ratio in the repeat runs, not every such curve was filed as active; the % refers to the signal ratio)
Outline: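 Agonist mode in a HeLa line carrying a GRE-controlled beta-lactamase reporter. Compounds act for 18 h at 37 C before a 2 h room-temperature FRET substrate step and fluorescence reading.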

[20] = target: Glucocorticoid receptor (Homo sapiens) (UniProt P04150); assay: qHTS assay to identify small molecule antagonists of the glucocorticoid receptor (GR) signaling pathway (AID 720692; active = well fitted inhibition curve with a large enough effect in the signal ratio in the repeat runs, not every such curve was filed as active; the % refers to the signal ratio)
Outline: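 Cells plated, rested 4 h at 37 C/5% CO2; compounds in DMSO pin-transferred; dexamethasone added to 5 nM final; 18 h at 37 C; B/G FRET substrate added, 2 h room temperature; fluorescence measured.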
% is scaled to controls: 0 for no effect and ±100 for the full control effect.

Glucocorticoid receptor (Homo sapiens), sequence (P04150 whole entry, looked up): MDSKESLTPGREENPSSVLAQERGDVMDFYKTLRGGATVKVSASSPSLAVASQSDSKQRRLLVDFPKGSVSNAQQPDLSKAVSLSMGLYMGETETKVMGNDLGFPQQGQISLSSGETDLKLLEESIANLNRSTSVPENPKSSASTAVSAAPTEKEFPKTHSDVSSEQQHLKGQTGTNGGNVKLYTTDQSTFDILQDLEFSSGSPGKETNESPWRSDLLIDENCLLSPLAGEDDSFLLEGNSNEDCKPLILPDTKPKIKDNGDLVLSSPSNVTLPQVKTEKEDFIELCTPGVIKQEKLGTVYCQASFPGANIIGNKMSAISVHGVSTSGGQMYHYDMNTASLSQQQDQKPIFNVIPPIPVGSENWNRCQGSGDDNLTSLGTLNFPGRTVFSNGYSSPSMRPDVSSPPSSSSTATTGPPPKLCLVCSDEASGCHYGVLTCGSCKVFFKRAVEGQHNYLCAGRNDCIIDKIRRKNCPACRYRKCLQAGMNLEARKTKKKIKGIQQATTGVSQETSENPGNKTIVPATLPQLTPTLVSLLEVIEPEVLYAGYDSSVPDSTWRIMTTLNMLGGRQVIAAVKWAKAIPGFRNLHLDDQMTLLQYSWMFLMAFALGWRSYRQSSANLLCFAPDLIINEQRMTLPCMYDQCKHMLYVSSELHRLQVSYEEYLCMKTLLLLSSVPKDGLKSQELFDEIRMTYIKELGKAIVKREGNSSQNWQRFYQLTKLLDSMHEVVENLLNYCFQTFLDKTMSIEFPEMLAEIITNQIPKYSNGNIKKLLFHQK

CC(CN1CC(=O)NC(=O)C1)N1CC(=O)NC(=O)C1 (stereo not drawn)
active: Potency [1] 11.9 µM
inactive: Potency [2] | outcome [3] | outcome [4] | outcome [5] | Potency [6] | outcome [7] | outcome [8] | outcome [9] | outcome [10] | outcome [11] | outcome [12] | outcome [13] | outcome [14] | outcome [15] | outcome [16] | outcome [17]

CCO[Si](CC(C)C)(OCC)OCC
active: Potency [6] 27.3 µM
inactive: Potency [1] | Potency [2] | outcome [3] | outcome [4] | outcome [5] | outcome [7] | outcome [8] | outcome [9] | outcome [10] | outcome [11] | outcome [12] | outcome [13] | outcome [14] | outcome [15] | outcome [16] | outcome [18] | outcome [17] | Potency [19]

CN(C)CCc1c[nH]c2ccc(CS(=O)(=O)N3CCCC3)cc12
inactive: Potency [1] | Potency [2] | outcome [3] | outcome [4] | outcome [5] | Potency [6] | outcome [7] | outcome [8] | outcome [9] | outcome [10] | outcome [11] | outcome [12] | outcome [13] | outcome [14] | outcome [15] | outcome [16] | outcome [18] | outcome [17]

COC(=O)c1ccc(C(=O)O)cc1
inactive: Potency [1] | Potency [2] | outcome [3] | outcome [4] | outcome [5] | Potency [6] | outcome [7] | outcome [8] | outcome [9] | outcome [10] | outcome [11] | outcome [12] | outcome [13] | outcome [14] | outcome [15] | outcome [16] | outcome [18] | outcome [17] | Potency [19] | outcome [20]

C/C(Cl)=C/CCl
inactive: Potency [1] | Potency [2] | outcome [3] | outcome [4] | outcome [5] | Potency [6] | outcome [8] | outcome [9] | outcome [10] | outcome [11] | outcome [12] | outcome [13] | outcome [14] | outcome [15] | outcome [16] | outcome [18] | outcome [17]

Cc1nc2ccc(Cl)cc2[nH]1
inactive: Potency [1] | Potency [2] | outcome [3] | outcome [4] | outcome [5] | Potency [6] | outcome [7] | outcome [8] | outcome [9] | outcome [10] | outcome [11] | outcome [12] | outcome [13] | outcome [14] | outcome [15] | outcome [16] | outcome [18] | Potency [19] | outcome [20]

Cc1cccc(N)n1
inactive: Potency [1] | Potency [2] | outcome [3] | outcome [4] | outcome [5] | Potency [6] | outcome [7] | outcome [8] | outcome [9] | outcome [10] | outcome [11] | outcome [12] | outcome [13] | outcome [14] | outcome [15] | outcome [16] | outcome [17]

COc1ccc(Cl)cc1C
inactive: Potency [1] | Potency [2] | outcome [3] | outcome [4] | outcome [5] | Potency [6] | outcome [7] | outcome [8] | outcome [9] | outcome [10] | outcome [11] | outcome [12] | outcome [13] | outcome [14] | outcome [15] | outcome [16] | outcome [20]

CC(C)CC(=O)N[C@H](C(=O)N[C@H](C(=O)N[C@@H](CC(C)C)[C@@H](O)CC(=O)N[C@@H](C)C(=O)N[C@@H](CC(C)C)[C@@H](O)CC(=O)O)C(C)C)C(C)C (Isovaleryl-VV[Sta]A[Sta]-OH)
inactive: Potency [1] | Potency [2] | outcome [3] | outcome [4] | outcome [5] | Potency [6] | outcome [7] | outcome [8] | outcome [9] | outcome [10] | outcome [11] | outcome [12] | outcome [13] | outcome [14] | outcome [15] | outcome [16] | outcome [18] | outcome [17]

CCCC(=O)CC
inactive: Potency [1] | Potency [2] | outcome [3] | outcome [4] | outcome [5] | Potency [6] | outcome [7] | outcome [8] | outcome [9] | outcome [10] | outcome [11] | outcome [12] | outcome [13] | outcome [14] | outcome [15] | outcome [16] | outcome [17]

O=C(OOC(=O)c1ccccc1)c1ccccc1
inactive: Potency [1] | Potency [2] | outcome [3] | outcome [4] | outcome [5] | Potency [6] | outcome [7] | outcome [8] | outcome [9] | outcome [10] | outcome [12] | outcome [13] | outcome [14] | outcome [15] | outcome [16] | outcome [18] | outcome [17] | Potency [19] | outcome [20]

COc1cnc(NS(=O)(=O)c2ccc(N)cc2)nc1
inactive: Potency [1] | Potency [2] | outcome [3] | outcome [4] | outcome [5] | Potency [6] | fluorescence, relative to Rose Bengal [7] -0.0895% [at 18.6 µM] | fluorescence, % of fluorescein control [8] -0.0734% [at 18.6 µM] | fluorescence, % of triamterene [9] 0.0096% [at 18.6 µM] | fluorescence, % of fluorescent control [10] 0.0444% [at 18.6 µM] | fluorescence, % of fluorescent control [12] 0.0732% [at 18.6 µM] | activity change [13] -0.0115% [at 18.6 µM] | fluorescence, % of fluorescent control [14] -0.0163% [at 18.6 µM] | fluorescence, % of Rose Bengal [15] 0.414% [at 18.6 µM] | fluorescence, % of fluorescent control [16] 0.0024% [at 18.6 µM] | fluorescence, % of fluorescein control [18] 0.0043% [at 18.6 µM] | fluorescence, % of fluorescent control [17] 0.0082% [at 18.6 µM] | outcome [20]

CCCCN=C(N)N=C(N)N
inactive: Potency [1] | Potency [2] | outcome [3] | outcome [4] | outcome [5] | Potency [6] | outcome [7] | outcome [8] | outcome [9] | outcome [10] | outcome [12] | outcome [13] | outcome [14] | outcome [15] | outcome [16] | outcome [18] | outcome [17] | outcome [20]

CCCCCCCCC1CO1 (stereo not drawn)
inactive: Potency [1] | Potency [2] | outcome [3] | outcome [4] | outcome [5] | Potency [6] | outcome [7] | outcome [8] | outcome [9] | outcome [10] | outcome [11] | outcome [12] | outcome [13] | outcome [14] | outcome [15] | outcome [16] | outcome [18] | outcome [17] | outcome [20]
